# ± gives the standard deviation of the averaged measurements.
# Test system: TDF
# Test: cell number relative to DMSO (% of DMSO); higher = more cells (less growth inhibition / toxicity)
# Details: concentration: 10 µM; 24 h
# Method in brief: (§1)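 HCC1569 and TDF cells were seeded at 800 per well in 384-well plates in RPMI with 10% FBS and treated with compounds at 10 µM for 24 h at 37 °C, in triplicate. After fixation in 3.7% formaldehyde, cells were stained with a rabbit anti-H1.0 antibody, an AlexaFluor 647 secondary and DAPI, and six fields per well were imaged at ×10. H1.0 nuclear intensity or cell number is given as percent of the plate control, using the median of replicates, with HCC1569 values smoothed for positional effects.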
# 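Wherever H1.0 immunofluorescence intensity relative to DMSO is given: TDF is a line of transformed human dermal fibroblasts of mesenchymal origin.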
# 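Wherever cell number relative to DMSO is given: TDF denotes transformed human dermal fibroblasts of mesenchymal origin.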
row,Structure (SMILES),cell number
1,CCC(=O)OC1(C(=O)SCF)C(C)CC2C3CC(F)C4=CC(=O)C=CC4(C)C3(F)C(O)CC21C (stereo not drawn),105
2,CCCCCC=CCC=CC=CC=CC(O)C(O)CCCC(=O)O (stereo not drawn),100
3,COc1cc2ncnc(Nc3ccc(Oc4ccccc4)cc3)c2cc1OC [Src Kinase Inhibitor I],94.7
4,CCCCCN(C)CCC(O)(P(=O)(O)O)P(=O)(O)O [Ibandronate],100
5,CCC=CCC=CCC=CCCCCCCCC(=O)O [Linolenic acid],98.7 ± 9
6,NS(=O)(=O)c1ccc(N2CCN(CC[C@@H]3OCCc4ccccc43)CC2)cc1,102
7,COc1cccc2oc(-c3ccccc3)cc(=O)c12 [5-Methoxyflavone],84.4
8,COc1ccc2c(c1)c(CC(=O)N1CCOCC1)c(C)n2C(=O)c1ccc(Cl)cc1 [Indomethacin morpholinylamide],100
9,"O.c1cnc2c(c1)ccc1cccnc12 [1,10-Phenanthroline monohydrate]",44.8
10,COc1ccc2cc1Oc1ccc(cc1)CC1c3cc(c(OC)cc3CCN1C)Oc1c(OC)c(OC)c(OC)c3c1C(C2)N(C)CC3 (stereo not drawn) [Hernandezine],93
11,Cn1cnc2c(F)c(Nc3ccc(Br)cc3Cl)c(C(=O)NOCCO)cc21,91.8
12,"O=c1[nH]ccc2c(O)cccc12 [1,5-Isoquinolinediol]",97.2
13,O=C1[N-]C(=O)C(c2ccccc2)(c2ccccc2)N1.[Na+] [Phenytoin sodium],111
14,CNC1(C)C2CCC(C2)C1(C)C.Cl (stereo not drawn) [Mecamylamine hydrochloride],108
15,CNCCC(Oc1ccccc1C)c1ccccc1 (stereo not drawn) [Tomoxetine],112
16,NC1(C(=O)O)CCc2cc(C(=O)O)ccc21 (stereo not drawn),113
17,CC(Oc1c(Cl)cccc1Cl)C1=NCCN1.Cl (stereo not drawn) [Lofexidine.HCl],107
18,CN[C@H](CC(=O)O)C(=O)O [N-Methyl-D-aspartic acid],109
19,CCCCCCCCCCCCCCCCCC(=O)NCC(COP(=O)([O-])OCC[N+](C)(C)C)OC (racemic) [rac-2-Methoxy-3-octadecanamido-1-propylphosphocholine],84.5
20,CC1C(=O)N=C2Nc3cccc(Cl)c3CN21 (stereo not drawn) [Quazinone],106
21,COc1ccc2c(c1)c(C1=C(c3c[nH]c4ccccc34)C(=O)NC1=O)cn2CCCN(C)C,99.3
22,O=[N+]([O-])c1ccc(-c2nc(-c3ccc(F)cc3)c(-c3ccncc3)[nH]2)cc1,101
23,Cl.Cl.OCCN1CCN(CCCN2c3ccccc3Sc3ccc(C(F)(F)F)cc32)CC1 [Fluphenazine.2HCl],107
24,CC(C)c1cccc(C(C)C)c1N1C(=O)c2ccc(O)cc2C1=O,59.5

# Test system: TDF
# Test: H1.0 immunofluorescence intensity relative to DMSO (% of DMSO); higher = stronger H1.0 induction, active = 120 or more
# Details: concentration: 10 µM; 24 h
# Method in brief: as §1
row,Structure (SMILES),H1.0 immunofluorescence intensity
1,C=CC[C@H](N)C(=O)O [L-allylglycine],95.9 (inactive)
2,Oc1ccc(O)cc1 [Hydroquinone],97.3 (inactive)
3,Cc1cc(Nc2nc(NC(C)c3ccc(F)cc3)c(C#N)cc2F)n[nH]1 (stereo not drawn),167 (active)
4,Cn1c(=O)c2c(ncn2CC2OCCO2)n(C)c1=O [Doxofylline],105 (inactive)
5,O=C(O)c1cccnc1C(=O)O [Quinolinic acid],90.7 (inactive)
6,COc1c(O)cc2c(c1O)C1OC(CO)C(O)C(O)C1OC2=O (stereo not drawn) [Bergenin],91.7 (inactive)
7,N#CC(=C(N)Sc1ccc(N)cc1)c1ccccc1C(F)(F)F,90.6 (inactive)
8,COc1ccc(CN2CCN(C(c3ccc(F)cc3)c3ccc(F)cc3)CC2)c(OC)c1OC [Lomerizine],92.3 (inactive)
9,COc1cc2c(cc1-c1c(C)noc1C)ncc1[nH]c(=O)n([C@H](C)c3ccccn3)c12,138 (active)
10,CCCCCCC=CCCCCCCCCCC(=O)O [11(Z)-Octadecenoic acid],112 (inactive)
11,Fc1ccc(C2CCNCC2COc2ccc3c(c2)OCO3)cc1 (stereo not drawn) [Paroxetine],99.1 (inactive)
12,O=c1[nH]c2cc([N+](=O)[O-])c([N+](=O)[O-])cc2[nH]c1=O,91.9 (inactive)
13,COC(=O)C1C2CC3c4[nH]c5cc(OC)ccc5c4CCN3CC2CC(OC(=O)c2cc(OC)c(OC)c(OC)c2)C1OC (stereo not drawn) [Reserpine],101 (inactive)
14,CC(C)(C)C(=O)OCOC(=O)[C@@H]1N2C(=O)[C@@H](/N=C/N3CCCCCC3)[C@H]2SC1(C)C,89 (inactive)
15,CC(C)(CO)Cc1cc(C(C)(C)C)c(O)c(C(C)(C)C)c1,94.6 (inactive)
16,CCC(=O)OC1(C(=O)SCF)C(C)CC2C3CC(F)C4=CC(=O)C=CC4(C)C3(F)C(O)CC21C (stereo not drawn),86.8 (inactive)
17,CCCCCC=CCC=CC=CC=CC(O)C(O)CCCC(=O)O (stereo not drawn),99.2 (inactive)
18,COc1cc2ncnc(Nc3ccc(Oc4ccccc4)cc3)c2cc1OC [Src Kinase Inhibitor I],106 (inactive)
19,CCCCCN(C)CCC(O)(P(=O)(O)O)P(=O)(O)O [Ibandronate],98.4 (inactive)
20,CCC=CCC=CCC=CCCCCCCCC(=O)O [Linolenic acid],101 (inactive)

row,Structure (SMILES),H1.0 immunofluorescence intensity
1,NS(=O)(=O)c1ccc(N2CCN(CC[C@@H]3OCCc4ccccc43)CC2)cc1,99.4 (inactive)
2,COc1cccc2oc(-c3ccccc3)cc(=O)c12 [5-Methoxyflavone],100 (inactive)
3,COc1ccc2c(c1)c(CC(=O)N1CCOCC1)c(C)n2C(=O)c1ccc(Cl)cc1 [Indomethacin morpholinylamide],90.6 (inactive)
4,"O.c1cnc2c(c1)ccc1cccnc12 [1,10-Phenanthroline monohydrate]",108 (inactive)
5,COc1ccc2cc1Oc1ccc(cc1)CC1c3cc(c(OC)cc3CCN1C)Oc1c(OC)c(OC)c(OC)c3c1C(C2)N(C)CC3 (stereo not drawn) [Hernandezine],106 (inactive)
6,Cn1cnc2c(F)c(Nc3ccc(Br)cc3Cl)c(C(=O)NOCCO)cc21,93.3 (inactive)
7,"O=c1[nH]ccc2c(O)cccc12 [1,5-Isoquinolinediol]",87.9 (inactive)
8,O=C1[N-]C(=O)C(c2ccccc2)(c2ccccc2)N1.[Na+] [Phenytoin sodium],99.8 (inactive)
9,CNC1(C)C2CCC(C2)C1(C)C.Cl (stereo not drawn) [Mecamylamine hydrochloride],94.1 (inactive)
10,CNCCC(Oc1ccccc1C)c1ccccc1 (stereo not drawn) [Tomoxetine],103 (inactive)
11,NC1(C(=O)O)CCc2cc(C(=O)O)ccc21 (stereo not drawn),88.5 (inactive)
12,CC(Oc1c(Cl)cccc1Cl)C1=NCCN1.Cl (stereo not drawn) [Lofexidine.HCl],100 (inactive)
13,CN[C@H](CC(=O)O)C(=O)O [N-Methyl-D-aspartic acid],85.2 (inactive)
14,CCCCCCCCCCCCCCCCCC(=O)NCC(COP(=O)([O-])OCC[N+](C)(C)C)OC (racemic) [rac-2-Methoxy-3-octadecanamido-1-propylphosphocholine],95.2 (inactive)
15,CC1C(=O)N=C2Nc3cccc(Cl)c3CN21 (stereo not drawn) [Quazinone],94.9 (inactive)
16,COc1ccc2c(c1)c(C1=C(c3c[nH]c4ccccc34)C(=O)NC1=O)cn2CCCN(C)C,98.6 (inactive)
17,O=[N+]([O-])c1ccc(-c2nc(-c3ccc(F)cc3)c(-c3ccncc3)[nH]2)cc1,84.2 (inactive)
18,Cl.Cl.OCCN1CCN(CCCN2c3ccccc3Sc3ccc(C(F)(F)F)cc32)CC1 [Fluphenazine.2HCl],101 (inactive)
19,CC(C)c1cccc(C(C)C)c1N1C(=O)c2ccc(O)cc2C1=O,119 (inactive)
